According to the supplement of paper PMC9262897, “Low-cost anti-mycobacterial drug discovery using engineered E. coli” (Nature Communications, 2022):
Counter-ions that a name gives are not always drawn. ± gives the standard deviation of the averaged measurements.

Tests used:
Assay in all cases: growth (OD600 after 10 h); higher = more growth (less inhibition)
[1] = system: E. coli TESEC Alr+ wild-type control; conditions: compound 0.1 mM; raw OD600 reference: median of DMSO wells 0.241, cell-free background 0.041
Description: (§1)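 TESEC Mtb Alr E. coli, or the Alr+ wild-type control, in 384-well plates with Prestwick library compounds at 0.1 mM and 1% DMSO, across arabinose induction levels of 1E3 to 1E7 nM. Growth is read as OD600 after 10 h at 37 °C in triplicate biological replicates.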

[2] = system: E. coli TESEC Mtb Alr; conditions: compound 0.1 mM
Description: as §1

[3] = system: E. coli TESEC Mtb Asd; conditions: compound 0.1 mM
Description: (§2)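 TESEC E. coli strains in which the native enzyme is deleted and replaced by arabinose-inducible Mtb Asd, DapB, CysH or TrpD, each grown in its selective medium. Strains were screened against the Prestwick library at 0.1 mM and 1% DMSO in 384-well format at low and high arabinose induction. Growth is read as OD600 after 10 h in triplicate.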

[4] = system: E. coli TESEC Mtb DapB; conditions: compound 0.1 mM
Description: as §2

[5] = system: E. coli TESEC Alr+ wild-type control; conditions: compound 0.1 mM; raw OD600 reference: median of DMSO wells 0.49, cell-free background 0.052
Description: (§3)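 TESEC Mtb Alr E. coli (ΔaraC ΔtolC ΔentC Δalr ΔdadX, arabinose-inducible Mtb Alr) or the Alr+ wild-type control strain, grown in defined M9-fructose medium without D-alanine in 96-well plates with Prestwick library compounds at 0.1 mM and 1% DMSO. Low Alr induction is 0.1 µM arabinose and high induction is 10 mM arabinose.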

[6] = system: E. coli TESEC Mtb Alr; conditions: compound 0.1 mM; remark: listed apart in the source
Description: as §3

[7] = arabinose 1000 nM, raw OD600 reference: median of DMSO wells 0.294, cell-free background 0.041
[8] = arabinose 10000 nM, raw OD600 reference: median of DMSO wells 0.264, cell-free background 0.041
[9] = arabinose 100000 nM, raw OD600 reference: median of DMSO wells 0.201, cell-free background 0.041
[10] = arabinose 1000000 nM, raw OD600 reference: median of DMSO wells 0.193, cell-free background 0.041
[11] = arabinose 10000000 nM, raw OD600 reference: median of DMSO wells 0.146, cell-free background 0.041
[12] = arabinose induction (level): High, raw OD600 reference: median of DMSO wells 0.331, cell-free background 0.041
[13] = arabinose induction (level): Low, raw OD600 reference: median of DMSO wells 0.417, cell-free background 0.041
[14] = arabinose induction (level): High, raw OD600 reference: median of DMSO wells […], cell-free background 0.041
[15] = arabinose induction (level): Low, raw OD600 reference: median of DMSO wells 0.227, cell-free background 0.041
[16] = arabinose 100 nM, raw OD600 reference: median of DMSO wells 0.413, cell-free background 0.052
[17] = arabinose 10000000 nM, raw OD600 reference: median of DMSO wells […], cell-free background 0.052

Row | Compound | growth [1] | growth [2, 7] | growth [2, 8] | growth [2, 9] | growth [2, 10] | growth [2, 11] | growth [3, 12] | growth [3, 13] | growth [4, 14] | growth [4, 15] | growth [5] | growth [6, 16] | growth [6, 17]
1 | CN1CCC(=C2c3ccccc3CCc3sccc32)CC1 [Pizotifen malate] | 0.127 ± 0.006 | 0.133 ± 0.0045 | 0.0893 ± 0.0025 | 0.0952 ± 0.0015 | 0.0482 ± 0.0045 | 0.0637 ± 0.00071 | 0.148 ± 0.013 | 0.181 ± 0.012 | 0.178 ± 0.0086 | 0.193 ± 0.0037 | 0.146 ± 0.012 | 0.402 ± 0.027 | 0.132 ± 0.054
2 | O=P(O)(O)C(O)(Cc1cccnc1)P(=O)(O)O [Risedronic acid monohydrate] | 0.247 ± 0.0087 | 0.2984 ± 0.0028 | 0.265 ± 0.0074 | 0.191 ± 0.0063 | 0.196 ± 0.0097 | 0.156 ± 0.0062 | 0.278 ± 0.053 | 0.376 ± 0.05 | 0.192 ± 0.014 | 0.26 ± 0.052 | 0.608 ± 0.083 | 0.426 ± 0.015 | 0.277 ± 0.011
3 | NS(=O)(=O)c1cc(C(=O)O)c(NCc2ccco2)cc1Cl [Furosemide] | 0.244 ± 0.0029 | 0.303 ± 0.0075 | 0.2547 ± 0.00051 | 0.242 ± 0.024 | 0.18 ± 0.0021 | 0.148 ± 0.0056 | 0.353 ± 0.011 | 0.408 ± 0.054 | 0.181 ± 0.0028 | 0.194 ± 0.0081 | 0.613 ± 0.019 | 0.406 ± 0.012 | 0.353 ± 0.014
4 | OCCN1CCN(CCCN2c3ccccc3C=Cc3ccccc32)CC1 [Opipramol dihydrochloride] | 0.142 ± 0.003 | 0.271 ± 0.023 | 0.245 ± 0.0065 | 0.179 ± 0.0079 | 0.0873 ± 0.0083 | 0.137 ± 0.003 | 0.16 ± 0.019 | 0.276 ± 0.024 | 0.199 ± 0.027 | 0.218 ± 0.04 | 0.464 ± 0.013 | 0.407 ± 0.006 | 0.298 ± 0.0042
5 | CCCN(CCC)C(=O)C(CCC(=O)O)NC(=O)c1ccccc1 (centres undefined) [Proglumide] | 0.255 ± 0.0056 | 0.282 ± 0.036 | 0.29 ± 0.017 | 0.22 ± 0.025 | 0.188 ± 0.0035 | 0.17 ± 0.0066 | 0.318 ± 0.075 | 0.368 ± 0.053 | 0.205 ± 0.018 | 0.246 ± 0.019 | 0.477 ± 0.079 | 0.415 ± 0.021 | 0.376 ± 0.033
6 | NC(CO)C(=O)NNCc1ccc(O)c(O)c1O (centres undefined) [Benserazide hydrochloride] | 0.0616 ± 0.0013 | 0.246 ± 0.0069 | 0.224 ± 0.0028 | 0.205 ± 0.033 | 0.0994 ± 0.0023 | 0.124 ± 0.0056 | 0.186 ± 0.018 | 0.186 ± 0.0073 | 0.185 ± 0.023 | 0.227 ± 0.024 | 0.465 ± 0.036 | 0.337 ± 0.069 | 0.148 ± 0.03
7 | CC(C)(C)NCC(O)c1cc(O)cc(O)c1 (centres undefined) [Terbutaline hemisulfate] | 0.251 ± 0.0065 | 0.301 ± 0.0057 | 0.265 ± 0.0072 | 0.238 ± 0.047 | 0.1766 ± 0.0011 | 0.163 ± 0.0049 | 0.293 ± 0.03 | 0.385 ± 0.042 | 0.226 ± 0.004 | 0.221 ± 0.013 | 0.504 ± 0.051 | 0.402 ± 0.0092 | 0.354 ± 0.026
8 | Cc1cc(CC(=O)O)n(C)c1C(=O)c1ccc(Cl)cc1 [Zomepirac sodium salt] | 0.22 ± 0.0032 | 0.261 ± 0.022 | 0.239 ± 0.0082 | 0.16 ± 0.0043 | 0.1938 ± 0.0017 | 0.121 ± 0.0027 | 0.473 ± 0.13 | 0.295 ± 0.069 | 0.187 ± 0.0096 | 0.247 ± 0.038 | 0.476 ± 0.083 | 0.392 ± 0.014 | 0.3428 ± 0.0013
